# Laboratory results published in PubChem BioAssay (NCI).
# The panel holds about 83,000 compounds, 20% with a hit somewhere; the sample as a whole holds those more often.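 Note: values are percent growth. 100 is the growth of untreated cells, values between 100 and 0 indicate rising inhibition; between -100 and 0 indicates cell death.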 Values without a mark were called inactive. Active and inactive are the calls of the source. Rule for the calls: active = growth percent below 10; inactive = the rest.
# Legend:
# Experiment in all cases: NCI-60 one-dose screen, 48 h (100 = growth as untreated, 0 = no growth, -100 = all killed)
# Conditions in all cases: 10 µM unless noted
# NCI-H23 lung = tested on: NCI-H23 lung
# NCI-H226 lung = tested on: NCI-H226 lung
# NCI-H322M lung = tested on: NCI-H322M lung
# HOP-62 NSCLC = tested on: HOP-62 NSCLC
# NCI-H460 lung = tested on: NCI-H460 lung
# NCI-H522 lung = tested on: NCI-H522 lung
# A549/ATCC NSCLC = tested on: A549/ATCC NSCLC
# 786-0 renal = tested on: 786-0 renal
# COLO 205 colon = tested on: COLO 205 colon
# DU-145 prostate = tested on: DU-145 prostate
# K-562 leukemia = tested on: K-562 leukemia
# MALME-3M melanoma = tested on: MALME-3M melanoma
# MDA-MB-231 breast = tested on: MDA-MB-231 breast
# RXF 393 renal = tested on: RXF 393 renal
# SF-268 CNS = tested on: SF-268 CNS
# SF-295 CNS = tested on: SF-295 CNS
# SF-539 CNS = tested on: SF-539 CNS
# UACC-257 melanoma = tested on: UACC-257 melanoma
# M14 melanoma = tested on: M14 melanoma
SMILES,growth (NCI-H23 lung) [%],growth (NCI-H226 lung) [%],growth (NCI-H322M lung) [%],growth (HOP-62 NSCLC) [%],growth (NCI-H460 lung) [%],growth (NCI-H522 lung) [%],growth (A549/ATCC NSCLC) [%],growth (786-0 renal) [%],growth (COLO 205 colon),growth (DU-145 prostate) [%],growth (K-562 leukemia),growth (MALME-3M melanoma) [%],growth (MDA-MB-231 breast) [%],growth (RXF 393 renal),growth (SF-268 CNS) [%],growth (SF-295 CNS) [%],growth (SF-539 CNS) [%],growth (UACC-257 melanoma),growth (M14 melanoma) [%]
COc1ccc(-c2cc(-c3ccc(OC)cc3)c3sc(=O)[nH]c3n2)cc1,98,71,82.3,70.5,94,69.1,78.4,79.3,107%,107,94.2%,109,87.6,77.7%,92.6,96.8,81.8,104%,109
Cc1ccc(C)c2c1SC1=NNC(Oc3ccc(Cl)cc3)=C(C#N)C(=N)N12,92.7,94.2,101,103,99.9,87.9,108,110,105%,112,95.1%,123,99.6,118%,113,93.7,103,101%,107
CC(C)c1nc2ccccc2n1CC(=O)N/N=C/c1cccc(O)c1,101,105,93.2,97.4,102,86.6,97.5,95.6,108%,104,87%,108,93.4,104%,99.2,103,97.6,87.7%,94.8
COc1ccc2nc3ccccc3c(NCc3ccc(C)cc3)c2c1,28.3,42.1,30.3,39,10,26.4,19.3,15.8,-40.6% (active),21.6,2.71% (active),22.1,33.6,6.17% (active),48.4,23.6,10.7,-7.97% (active),28.7
